Structures are written as SMILES. Inconclusive results are not listed. Entries that show only a call come without a potency. Active and inactive are the calls of the source. Calls come from the whole dose curve; as a rule, active = well fitted activation curve with a large enough effect in the repeat runs; inconclusive = weak or mixed curves; inactive = flat fitted curve, though single readings scatter.

This assay in a line: Caspase-3/7 induction in HepG2 cells by small molecules, qHTS assay (AID 1346978). Note: nearly all actives have a fitted effect of over 15% in size. The conditions noted are these: HepG2 caspase-3/7 activation, Caspase-Glo luminescence, 17 h; series mostly up to 92.4 µM. The text has this: National Center for Advancing Translational Sciences [NCATS] NIH Chemical Genomics Center [NCGC] U.S. Environmental Protection Agency [EPA] National Institutes of Environmental Health Sciences [NIEHS] National Toxicology Program [NTP] Assay overview: Apoptosis is a process of programmed cell death and plays a central role in the development of multicellular organisms. It is a highly regulated process and induces cell death by activating caspases, which are the members of cysteine aspartic acid-specific protease (caspase) family. Caspases involved in apoptosis are classified by their mechanism of action as initiator caspases (caspase-2, -8, -9 and -10) and executioner caspases (caspase-3, -6, and -7). Inhibition of apoptosis results in number of cancers, autoimmune diseases, inflammatory diseases and viral infection. To identify small molecule compounds that induce apoptosis, a homogeneous, luminescent Caspase-Glo 3/7 assay was used. Wild type HepG2 cells were used to screen Tox21 libraries for identifying caspase-3/7 activity inducers.
Assay Protocol Summary: HepG2 cells were dispensed at 2,000 per well in 5uL of culture medium into white solid bottom 1536-well plates (Corning Life Sciences, Corning, NY) using a Multidrop Combi (Thermo Scientific, Waltham, MA) dispenser. The assay plates were incubated at 37 C and 5% CO2 for 5hr, and then 23nL of compounds dissolved in DMSO and positive control were transferred using a Pintool station (Wako, San Diego, CA). The assay plates were incubated at 37C and 5% CO2 for 17hr. For caspase-3/7 activity read, 4uL of Caspase-Glo 3/7 reagent (Promega Corporation, Madison, WI) was added to each well of the assay plates using Flying Reagent Dispenser (FRD, Aurora Discovery, San Diego, CA) and incubated the assay plates at room temperature for 30min. The luminescence signal was quantified using a ViewLux plate reader (Perkin Elmer, Shelton, CT).
As to `CC[N+](CC)(CC)CCOC(=O)C(C1CCCC1)C1CCCC1`, the Potency result was “inactive”.
As to `O=c1oc2cc(O)ccc2c2oc3cc(O)ccc3c12`, the Potency entry is “inactive”.
As to `COC(=O)Nc1nc2ccc(C(=O)c3ccccc3)cc2[nH]1`, the Potency result is “inactive”.
Turning to `Cc1c(F)c(N2CCNC(C)C2)cc2c1c(=O)c(C(=O)O)cn2C1CC1` (stereo not given), the Potency result was “inactive”.
For the compound `CC(=O)[C@H]1CC[C@H]2[C@@H]3CCC4=CC(=O)CC[C@]4(C)[C@H]3CC[C@]12C`, the Potency entry is “inactive”.
Take `Cc1c2ccccc2c(C)c2c1ccc1ccccc12`: the Potency entry was “inactive”.
For `Cc1nc(-c2ccc(Cl)cc2)oc1COC(C)(C)C(=O)O`, the Potency result was “inactive”.
Turning to `CC(CCc1ccccc1)NCC(O)c1ccc(O)c(C(N)=O)c1` (stereo not given), the Potency entry is “inactive”.
The same measure for `COC(C)=O`: “inactive”; for `C=Cc1ccccc1C=C`: “inactive”; for `CCCNCCC`: “inactive”.
The entry for `CCCCCc1ccc(Cl)cc1` is “inactive”.
Take `Cc1c(N)cccc1C(F)(F)F`: the Potency result is “inactive”.
With `Cc1cc(C(C)(C)C)cc(C)c1CC1=NCCN1`, the Potency result was “inactive”.
The same measure for `C=CC(=O)OCCOC(=O)C=C`: “inactive”; for `O=[N+]([O-])c1cccc(C(F)(F)F)c1`: “inactive”; for `O=C(O)Cc1ccc2c(c1)C(=O)c1ccccc1CO2`: “inactive”.
Turning to `O=C1c2ccccc2C(=O)N1SC1CCCCC1`, the Potency entry is “inactive”.
The same measure for `CCCCCCC1CCCC(=O)O1` (stereo not given): “inactive”; for `Cc1cc(C)c(/C=C2\C(=O)Nc3ccccc32)[nH]1`: “inactive”; for `O=C(/C=C/c1ccc(O)c(O)c1)O[C@@H](C(=O)O)[C@@H](OC(=O)/C=C/c1ccc(O)c(O)c1)C(=O)O`: “inactive”.
The same measure for `CCN(CC)c1ccc2c(-c3ccc(S(=O)(=O)O)cc3S(=O)(=O)[O-])c3ccc(=[N+](CC)CC)cc-3oc2c1`: “inactive”; for `Cc1c(C)c2c(c(C)c1OC(=O)c1cccnc1)CC[C@@](C)(CCC[C@H](C)CCC[C@H](C)CCCC(C)C)O2`: “inactive”; for `FC(F)(F)c1cccc(Cl)c1`: “inactive”.
Turning to `C/C=C/C=C/COC(=O)C(C)C`, the Potency result was “inactive”.
The same measure for `CCCCOC(=O)CC`: “inactive”; for `OC[C@H]1O[C@H](O[C@H]2O[C@H](CO)[C@@H](O)[C@H](O)[C@H]2O)[C@H](O)[C@@H](O)[C@@H]1O`: “inactive”.
Take `OC[C@@H](O)[C@@H](O)CO`: the Potency result was “inactive”.
Take `CCCCNS(=O)(=O)c1ccc(C)cc1`: the Potency result is “inactive”.
The entry for `C=C(C)c1cccc(C(=C)C)c1` is “inactive”.
`C#Cc1ccc(-c2ccccc2F)cc1`: the Potency entry was “inactive”.
`C=Cc1cccc(C)c1`: the Potency result was “inactive”.
Regarding `Cc1cc(C(C)(C)C)c(O)c(C)c1Cn1c(=O)n(Cc2c(C)cc(C(C)(C)C)c(O)c2C)c(=O)n(Cc2c(C)cc(C(C)(C)C)c(O)c2C)c1=O`, the Potency result was “inactive”.
For the compound `O=C1CCCCCCCCCCCCCCCO1`, the Potency entry was “inactive”.
Consider `OCC(F)(F)F`, for which the Potency entry was “inactive”.
The entry for `Cc1ccc(O)c(O)c1` is “inactive”.
As to `CC(C)(C)NSc1nc2ccccc2s1`, the Potency result was “inactive”.
The same measure for `OC/C=C/CO`: “inactive”; for `CC1(C)CC(O)CC(C)(C)N1`: “inactive”; for `CNc1ccc([N+](=O)[O-])cc1`: “inactive”.
